In all, about 300,000 compounds went through this assay and about 2,300 (0.77%) were called active. The sample holds actives, similar compounds and a random draw of the others, so the mix is not that of the screen.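 Rule for the calls: active = mean activation of at least 80% with every replicate also reaching 80%; inconclusive = mean reaches 80% but some replicate falls short; inactive = the rest.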
assay: MITF-driven TRPM1 luciferase induction in melanoma cells – cell-based, SK-MEL-5, single point, primary screen (AID 588334); details: SK-MEL-5 TRPM1-promoter luciferase, 24 h; at 12.5 µM; stronger effect = higher value; % of positive control, neutral wells = 0;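 note: 0% = neutral control wells and 100% = parthenolide positive control wells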

activation, active:
Cc1cccc(OC(=O)c2sc3ncn(C)c(=O)c3c2C)c1 93.6%, Fc1cccc(Cl)c1CSc1ccc(-c2ccco2)nn1 93.7%, c1csc(-c2nc(-c3ccncc3)no2)c1 113%, CCc1c(C)c2ccc(OC3CCCCC3=O)cc2oc1=O (stereo not drawn) 92.6%, COc1ccc(-c2c(C#Cc3ccccc3)c3ccccc3n2C)cc1 85.9%

activation, inactive:
CC1C(C)N(C(=O)CCl)c2ccccc2N1C(=O)CCl (stereo not drawn) -89.8%, Cc1ccc(NC(=O)C(=O)NCc2ccco2)c(C)c1 72.2%, CCCCN(C(=O)CSCc1ccc(C)cc1)c1c(N)n(Cc2ccccc2)c(=O)[nH]c1=O 15.5%, Cn1c(-c2ccc(F)cc2)cc2onc(-c3ccccc3Cl)c2c1=O 76.3%, COc1ccc(CNc2nc(NCc3ccc(OC)cc3)c3ncn(C4CCCC4)c3n2)cc1 -22%, CCOC(=O)c1ccc(NC(=O)CNC(=O)c2ccco2)cc1 7.02%, CN(c1ccccc1)S(=O)(=O)c1cc(C(=O)N2CCN(c3ncccn3)CC2)ccc1Cl -2.71%, O=C(Nc1cccc(S(=O)(=O)N2CCCC2)c1)c1cncc(Br)c1 15.2%, COc1ccc(-c2ccc3c(c2)C2CC3CCN2CCC#N)cc1 (stereo not drawn) 0.239%, O=C(COC(=O)c1ccco1)NCc1ccc(Cl)cc1 -14.2%, Cc1ccccc1OCC(=O)Nc1ccc(S(=O)(=O)N2CCOCC2)cc1 -5.13%, COc1ccc(NC(=S)N2CCCC(CO)C2)c(OC)c1 (stereo not drawn) -5.46%, CC(C#N)OC(=O)c1cccnc1SCC(=O)Nc1ccc2c(c1)OCO2 (stereo not drawn) -11.6%, CN[C@H](C(=O)NC[C@H]1O[C@@H](n2cnc3c(N)ncnc32)[C@H](O)[C@@H]1O)[C@@H](C)OCc1ccccc1 17%, O=S(=O)(O)c1cc2onnc2c2ccccc12 -3.61%, Cc1c(C(N)=O)sc2ncn(CCOc3ccccc3)c(=O)c12 17.3%, O=C(CSc1nnc(-c2ccco2)n1-c1ccccc1)NCCc1ccccc1 -10.2%, O=[N+]([O-])c1ccc(NS(=O)(=O)c2ccccc2)c(Cl)c1 -5.26%

Reference: PubChem BioAssay AID588334 (Broad Institute, 2011)
